Assay results published in the supplement of paper PMC6555819.

Columns and labels:
Test in all cases: PBM binding z-score (relative to random genomic background probes); higher = stronger binding; sequences stand for … in GC…GCGATTGACAGCGTAGAATGAAGG
[1] = system: FXR:RXRa (NR concentration 270 nM, RXRa partner concentration 90 nM)
Summary of the method: (§1)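 Each nuclear receptor dimer, without ligand, was incubated for 1 h on custom Agilent 4×180K protein-binding microarrays. Binding was detected with antibodies against each partner (one per run), and scanned fluorescence was regression-normalized. The binding z-scores are referenced to random human genomic background probes.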

[2] = system: LXRa:RXRa (NR concentration 270 nM, RXRa partner concentration 90 nM)
Summary of the method: as §1

[3] = system: LXRa homodimer (NR concentration 270 nM)
Summary of the method: as §1

[4] = system: LXRb:RXRa (NR concentration 270 nM, RXRa partner concentration 90 nM)
Summary of the method: as §1

[5] = system: LXRb homodimer (NR concentration 270 nM)
Summary of the method: as §1

[6] = system: PPARa:RXRa (NR concentration 270 nM, RXRa partner concentration 90 nM)
Summary of the method: as §1

[7] = system: PPARg:RXRa (NR concentration 180 nM, RXRa partner concentration 90 nM)
Summary of the method: as §1

[8] = system: PPARg:RXRa 270nM:90nM, anti-RXR (NR concentration 270 nM, RXRa partner concentration 90 nM)
Summary of the method: as §1

[9] = system: PPARg:RXRa 30nM:10nM, anti-RXR (NR concentration 30 nM, RXRa partner concentration 10 nM)
Summary of the method: as §1

[10] = system: PPARg:RXRa 90nM:30nM, anti-RXR (NR concentration 90 nM, RXRa partner concentration 30 nM)
Summary of the method: as §1

[11] = system: PPARg:RXRa DBDmut IVT, anti-RXR (DBD mutation: RXRa K156A/R161A, NR concentration 270 nM, RXRa partner concentration 90 nM)
Summary of the method: as §1

[12] = system: PPARg:RXRa IVT, anti-PPARg (NR concentration 270 nM, RXRa partner concentration 90 nM)
Summary of the method: as §1

[13] = system: PPARg DBDmut:RXRa IVT, anti-PPARg (DBD mutation: PPARg1 K132A/R137A, NR concentration 270 nM, RXRa partner concentration 90 nM)
Summary of the method: as §1

[14] = system: PPARg DBDmut IVT, anti-PPARg (DBD mutation: PPARg1 K132A/R137A, NR concentration 270 nM)
Summary of the method: as §1

[15] = system: PPARg homodimer (NR concentration 180 nM)
Summary of the method: as §1

[16] = system: PXR:RXRa (NR concentration 270 nM, RXRa partner concentration 90 nM)
Summary of the method: as §1

[17] = system: PXR homodimer (NR concentration 270 nM)
Summary of the method: as §1

[18] = system: RARa:RXR (NR concentration 270 nM, RXRa partner concentration 90 nM)
Summary of the method: as §1

[19] = system: RARa homodimer (NR concentration 270 nM)
Summary of the method: as §1

[20] = system: RARb:RXRa (NR concentration 270 nM, RXRa partner concentration 90 nM)
Summary of the method: as §1

| Sequence | PBM binding z-score [1] | PBM binding z-score [2] | PBM binding z-score [3] | PBM binding z-score [4] | PBM binding z-score [5] | PBM binding z-score [6] | PBM binding z-score [7] | PBM binding z-score [8] | PBM binding z-score [9] | PBM binding z-score [10] | PBM binding z-score [11] | PBM binding z-score [12] | PBM binding z-score [13] | PBM binding z-score [14] | PBM binding z-score [15] | PBM binding z-score [16] | PBM binding z-score [17] | PBM binding z-score [18] | PBM binding z-score [19] | PBM binding z-score [20] |
| --- | --- | --- | --- | --- | --- | --- | --- | --- | --- | --- | --- | --- | --- | --- | --- | --- | --- | --- | --- | --- |
| ATCTCTAGGTAAAGTTCCGTGAAAGATCGATAGA | 0.524 | 0.229 | 0.166 | 0.245 | 0.829 | 0.649 | 0.291 | 0.898 | 0.751 | 0.543 | 2.64 | 1.76 | 0.867 | 0.679 | 0.653 | 0.0557 | 0.396 | 0.388 | 1.19 | 0.403 |
| CGTACTGGGCCAAGGTCATTGATCAGTCAAAGCA | 3.11 | 3.03 | 1.23 | 3 | -0.201 | 3.99 | 4.09 | 4.29 | 1.79 | 3.54 | 4.15 | 4.66 | -0.787 | -0.351 | 1.31 | 3.51 | 1.34 | 3.71 | -0.0917 | 3.35 |
| GCAGACAGGTGGAACGCAGGTAACTCAGGGTGGC | -0.427 | -0.547 | -0.822 | -0.84 | -1.13 | -0.427 | 0.342 | -0.6 | -0.85 | -1.06 | -0.523 | -0.717 | -1.02 | -1.2 | -0.728 | -0.719 | -0.596 | -0.428 | -1.35 | -0.55 |
| ATATGGAGGTTACATCCGGGTCATTCAGGCTATG | 2.99 | 5.32 | 1.94 | 3.8 | 0.764 | 3.79 | 3.01 | 2.85 | 0.871 | 1.91 | 2.72 | 3.63 | 1.46 | 0.791 | 2.15 | 4.57 | 2.76 | 4.94 | 0.676 | 2.88 |
| CCTCGGAGGACAACAGGAGGTCAGAGCGGCCAGA | 1.36 | 2.25 | 2.24 | 1.42 | -0.43 | 2.09 | 0.411 | 0.182 | -0.715 | -0.31 | 0.0202 | 0.396 | -0.758 | -1.19 | 1.8 | 2.31 | 0.892 | 2.47 | 0.103 | 3 |
| GCAGACAGGTGAAACGCAGGTAACCCAGGGTGGC | -0.174 | -0.00229 | -0.737 | -0.377 | -1.23 | 0.855 | 0.586 | -0.135 | -0.728 | -0.633 | 0.158 | 0.862 | -0.147 | -0.879 | -0.777 | -0.365 | -0.8 | 0.305 | -1.34 | 0.601 |
| AGTCAGAGTTCAGGACGAGGTAACGTAAAGCACG | 3.72 | 3.51 | 0.881 | 1.82 | -0.0374 | 3.02 | 2.26 | 2.51 | 0.689 | 2.1 | -0.749 | 0.676 | 0.355 | -0.341 | 1.36 | 3.45 | 1.88 | 2.67 | 0.511 | 3.62 |
| TCTCGGGGGACACGAAGGTCAGAGCTTTCCAGAG | 2.9 | 2.88 | 0.575 | 4.36 | 6.23 | 3.77 | 1.86 | 3.73 | 3.31 | 3.45 | 2.39 | 3.51 | 2.53 | 5.36 | 2.05 | 3.27 | 1.24 | 3.29 | 0.556 | 3.73 |
| GCAGACAGGTCAAACGCAGGTAACTCAGGGTGGC | 6.46 | 4.96 | 1.47 | 3.62 | 0.592 | 5.06 | 3.15 | 3.59 | 0.933 | 2.14 | 2.15 | 1.91 | 0.427 | -0.842 | 2 | 3.06 | -0.42 | 4.18 | -0.318 | 4.17 |
| CAAACTCGGTCACGAAAGGTCAAAGTCGAATGAC | 6.39 | 7.32 | 7.74 | 6.5 | 2.6 | 5.95 | 6.08 | 5.84 | 2.68 | 5.51 | 5.23 | 5.86 | 1.31 | 0.821 | 7.09 | 6.39 | 2.67 | 6.96 | 4.39 | 5.02 |
| GCTAGCAGGCCCTTTGGGTCACTCAATGACGGGC | -0.0163 | -0.0683 | -0.519 | -0.325 | -1.53 | 0.647 | 0.157 | 0.373 | -0.568 | 0.116 | -0.306 | 0.697 | -0.724 | -0.795 | -0.401 | -0.203 | -0.555 | 0.51 | -0.612 | 0.879 |
| TGAATGAGGTTAAAAGATCAGGGAACGTTGCAAA | 2.41 | 2.05 | -0.107 | 1.55 | -0.114 | 3.8 | 2.57 | 3.45 | 1.49 | 2.53 | 1.14 | 2.17 | 0.743 | 0.45 | 0.137 | 1.26 | 0.0168 | 2.04 | 0.336 | 1.72 |
| CCTAGTTGGTAAAGGTCACACACGCTATAGGTAC | 6.25 | 5.71 | 4.56 | 5.64 | 2.13 | 5.93 | 5.47 | 6.3 | 4 | 5.63 | 1.96 | 4.31 | 1.8 | 2.57 | 5.56 | 5.79 | 2.18 | 6.31 | 3.99 | 5.22 |
| GCTGCTAGGTCAACTGACGGTCAGCTAAAGCTCG | 4.79 | 3.96 | 1.36 | 2.5 | 0.152 | 3.92 | 2.88 | 3.37 | 0.824 | 2.14 | 5.14 | 4.49 | 0.437 | -0.0795 | 4.42 | 2.08 | -0.874 | 4.58 | 1.05 | 4.56 |
| CCTTACGGGTCACGAAGTTATAGCACGACGAGCG | 6.04 | 3.71 | -0.266 | 3.39 | -0.139 | 5.75 | 6.25 | 5.64 | 2.5 | 4.43 | 3.76 | 4.76 | 0.631 | -0.0727 | 1.89 | 3.31 | -0.0842 | 3.86 | 0.765 | 4.51 |
| ATACCAATGTGATCGTGAGGTCGTTGATACTAAC | 1.13 | 0.684 | 0.704 | 0.894 | -0.063 | 0.905 | 0.346 | 0.198 | 0.123 | 0.295 | -0.174 | 0.568 | 0.648 | 1.38 | 0.242 | 2.06 | 1.23 | 1.39 | -0.115 | 0.569 |
